Screens (PubChem BioAssay)
Pf Dd2 growth – P. falciparum Dd2 growth inhibitors, primary screen, SYBR Green fluorescence, single dose replicates. activity change, % at 10 µM. AID 1159554, 2015. hit rate 2.3% among 94,000. 72 h; active compounds read low; in the data active = activity change below about -80%; inconclusive = no clear call, values can overlap the other calls
T cruzi growth-1 – T. cruzi intracellular proliferation inhibitors, primary screen, cell-based, beta-gal Tulahuen parasites, NIH3T3 host, luminescence. hit rate 5.9% among 77,000. T. cruzi beta-gal in NIH3T3, GalScreen luminescence, 90 h. inhibition, % at 8.34 µM;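 active = mean inhibition above about 93%, with at least 55% of replicates each passing it, limit read from the data, passing the limit was not always enough; inconclusive = only one of those two conditions holds; inactive = neither condition holds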
C diff HTS – C. difficile growth inhibitors, primary screen, HTS; Clostridium difficile clinical isolate growth, OD600, 24 h; active compounds read low; growth activity, negative = inhibition, % at 16 µg/mL (by protocol); hit rate 0.25% among 86,000; AID 1259249, 2017;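 active = mean growth activity at or below -80% and every replicate also at or below -80%; inconclusive = mean at or below -80% but some replicate above -80%; inactive = mean growth activity above -80%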
T cruzi growth-2 – T. cruzi intracellular proliferation inhibitors, confirmation, cell-based, NIH3T3 host, beta-gal parasite, luminescence, cherry-pick; shares compounds with T cruzi growth-1; T. cruzi beta-gal in NIH3T3, GalScreen luminescence, 90 h; inhibition, % at 8.35 µM; hit rate 72% among 5,600; AID 651739, 2012;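 active = mean replicate inhibition above about 95% and at least 55% of replicates individually reaching it, limit read from the data; inconclusive = only one of the two criteria is met; inactive = neither criterion is met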
T cruzi growth-3 – inhibitors of intracellular T. cruzi replication, confirmation, NIH3T3 host cells, beta-gal parasites, cherry-pick, set 2; inhibition, % at 2.09 µM; shares compounds with T cruzi growth-1; T. cruzi beta-gal in NIH3T3, GalScreen luminescence, 90 h; hit rate 21% among 5,600;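 active = mean inhibition above about 95%, with at least 55% of replicates also reaching it, limit read from the data; inconclusive = meets just one of the two conditions; inactive = meets neither condition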
3T3 cytotox – cytotoxicity in mouse NIH/3T3 fibroblasts, confirmation, cytotoxicity control for T. cruzi proliferation inhibitor project, cell-based, cherry-pick, single point | shares compounds with T cruzi growth-1 | NIH/3T3 viability, CellTiter-Glo ATP luminescence, 90 h | cytotoxicity (signal decrease), % at 8.35 µM | hit rate 14% among 5,600 | AID 651742, 2012;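 active = mean signal decrease across replicates above about 35% based on untreated-well scatter, with enough replicates individually passing, limit read from the data; inconclusive = no rule stated though some were filed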
3T3 cytotox 2 – NIH/3T3 fibroblast cytotoxicity, confirmation, cytotoxicity control, cell-based, cherry-pick, single point, set 2. shares compounds with T cruzi growth-1. inhibition, % at 24.9 µM. NIH/3T3 viability, CellTiter-Glo ATP luminescence, 90 h. hit rate 56% among 5,600. AID 651744, 2012;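 active = mean loss of cell viability signal at or above a set limit, and enough replicates individually reaching it; inconclusive = meets only the mean limit or only the replicate share; inactive = meets neither condition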
Hits are given with their value; 0 = inactive; ? = inconclusive; - = no result given. An excerpt weighted towards active compounds, which were near 6.8% of everything screened.

SMILES	Pf Dd2 growth	T cruzi growth-1	C diff HTS	T cruzi growth-2	T cruzi growth-3	3T3 cytotox	3T3 cytotox 2
C[C@H](CO)N1C[C@H](C)[C@H](CN(C)Cc2ccc(C(F)(F)F)cc2)OCc2cn(nn2)CCCC1=O	0	?	0	0	0	0	0
CO[C@@H]1CN(C)C(=O)c2ccc(NC(=O)C3CCCCC3)cc2OC[C@@H](C)N(C(=O)Nc2ccc(C(F)(F)F)cc2)C[C@H]1C	0	0	-	-	-	-	-
C[C@H]1CN([C@@H](C)CO)C(=O)Cc2cc(NS(C)(=O)=O)ccc2O[C@H]1CN(C)C(=O)Nc1ccc(F)cc1	0	0	0	-	-	-	-
O=C(c1ccc(F)cc1)N1CCCCN2[C@H](C1)[C@H](c1ccc(-c3ccc(F)cc3)cc1)[C@@H]2CO	0	0	0	-	-	-	-
C[C@H]1CN([C@@H](C)CO)S(=O)(=O)c2ccc(Br)cc2O[C@H]1CN(C)S(=O)(=O)c1ccc(F)cc1	0	106	-	106	0	0	?
C[C@@H]1CN([C@@H](C)CO)S(=O)(=O)c2ccc(C3=CCCCC3)cc2O[C@@H]1CN(C)C(=O)c1ccccc1	0	107.7	0	0	0	0	70.2
O=S(=O)(c1ccccc1)N1CCCCN2[C@H](CO)[C@@H](c3ccc(-c4ccccc4)cc3)[C@@H]2C1	0	0	0	-	-	-	-
COc1ccc(CN(C)C[C@@H]2Oc3ccc(NS(=O)(=O)c4ccc(C)cc4)cc3CC(=O)N([C@@H](C)CO)C[C@@H]2C)cc1	0	108	0	0	0	0	0
CCCN(C)C[C@@H]1Oc2cc(C#Cc3ccccn3)ccc2S(=O)(=O)N([C@@H](C)CO)C[C@@H]1C	0	0	0	-	-	-	-
COc1ccc2c3c([nH]c2c1)[C@H](CO)N(C(=O)c1cccc(F)c1)CC31CCN(C(=O)c2ccccc2)CC1	0	-	0	-	-	-	-
Cn1cnc(CCNC(=O)C[C@@H]2CC[C@@H]3[C@H](COC[C@H](O)CN3C(=O)Nc3ccc(C(F)(F)F)cc3)O2)c1	0	107.2	0	0	0	0	0
C[C@H](CO)N1C[C@H](C)[C@H](CN(C)Cc2ccc(-c3ccccc3)cc2)OCc2ccccc2-c2c(n(C)c3ccccc23)C1=O	?	-	0	-	-	-	-
Cc1noc(C)c1NC(=O)N[C@H]1CC[C@@H](CC(=O)NCCCN(C)C)O[C@@H]1CO	0	?	-	0	0	0	0
COc1ccc2c3c([nH]c2c1)[C@@H](CO)N(Cc1ccc(Cl)cc1)CC31CN(Cc2nccs2)C1	0	-	0	-	-	-	-
CCC(=O)NC[C@@H]1[C@@H](c2ccc(C3=CCCC3)cc2)[C@H](CO)N1C(C)=O	0	0	0	-	-	-	-
Cc1ccccc1S(=O)(=O)N1CC[C@@H]2[C@H]1c1cc(-c3ccccc3)ccc1N[C@@H]2CO	0	0	0	-	-	-	-
O=C([C@@H]1[C@@H](CO)[C@@H]2Cn3c(ccc(-c4ccncc4)c3=O)[C@H]1N2Cc1ccccc1)N1CCOCC1	0	0	0	-	-	-	-
CCCC#Cc1ccc([C@@H]2[C@H]3CN(Cc4cncnc4)CCCCN3[C@H]2CO)cc1	0	0	0	-	-	-	-
Cc1cc(C(=O)Nc2cccc3c2O[C@@H](CN(C)Cc2ccc(C(=O)Nc4ccccc4N)cc2)[C@@H](C)CN([C@H](C)CO)C3=O)n(C)n1	-85	106	0	104	98	0	0
CCS(=O)(=O)N1CCCCN2[C@H](CO)[C@H](c3ccc(-c4ccc(C(=O)N(C)C)cc4)cc3)[C@H]2C1	0	0	0	-	-	-	-
CCCC#Cc1ccc2c(c1)O[C@@H](CN(C)C)[C@@H](C)CN([C@H](C)CO)S2(=O)=O	0	0	0	-	-	-	-
O=C(NCC1CCCCC1)[C@@H]1N[C@@H]2c3ccc(C4=CCCC4)c(=O)n3C[C@@H]2[C@H]1CO	0	0	0	-	-	-	-
C[C@@H]1CN([C@@H](C)CO)C(=O)c2cccc(NC(=O)Nc3ccc4c(c3)OCO4)c2O[C@H]1CN(C)Cc1ccc(Cl)c(Cl)c1	0	0	-	-	-	-	-
C[C@@H]1CN([C@H](C)CO)C(=O)c2cc(C#Cc3cccnc3)cnc2O[C@H]1CN(C)Cc1ccc(F)cc1	0	-	0	-	-	-	-
O=C([C@H]1[C@H](CO)[C@H]2Cn3c(cccc3=O)[C@@H]1N2Cc1cccc(Cl)c1)N1CCOCC1	-	100	0	0	0	0	0
SMILES	Pf Dd2 growth	T cruzi growth-1	C diff HTS	T cruzi growth-2	T cruzi growth-3	3T3 cytotox	3T3 cytotox 2
Cc1ccc(S(=O)(=O)N(C)C[C@H]2OCCCC[C@H](C)Oc3ccc(NC(=O)Nc4ccccc4)cc3C(=O)N([C@H](C)CO)C[C@H]2C)cc1	-88	?	0	111	0	0	0
O=C(Cc1ccccn1)NCC[C@H]1CC[C@H](NS(=O)(=O)c2ccc(Cl)cc2)[C@H](CO)O1	0	0	0	-	-	-	-
CO[C@H]1CN(C)C(=O)c2cc(NC(=O)c3cccc(F)c3)ccc2OC[C@@H](C)NC[C@@H]1C	0	0	-	-	-	-	-
C[C@H](CO)N1C[C@H](C)[C@H](CN(C)Cc2ccc(Oc3ccccc3)cc2)Oc2c(NC(=O)c3ccc(-c4nccs4)cc3)cccc2C1=O	0	103	-	110	109	0	25
COCC(=O)N[C@H]1C=C[C@@H](CC(=O)NCc2ccc(Cl)cc2)O[C@@H]1CO	0	0	-	-	-	-	-
O=C(CN1CCOCC1)N[C@H]1CC[C@H](CCNS(=O)(=O)c2ccccc2F)O[C@H]1CO	0	0	-	-	-	-	-
O=C(NCC[C@H]1CC[C@@H](NC(=O)C2CC2)[C@H](CO)O1)Nc1ccc(C(F)(F)F)cc1	0	0	0	-	-	-	-
C[C@@H]1CN([C@H](C)CO)S(=O)(=O)c2ccc(C#Cc3cccc(F)c3)cc2O[C@H]1CN(C)S(=O)(=O)c1ccccc1F	0	111	0	109	106	0	35
C[C@H]1CCCCO[C@H](CN(C)Cc2ccncc2)[C@@H](C)CN([C@@H](C)CO)C(=O)c2cc(NC(=O)CCCN(C)C)ccc2O1	0	99.3	-	0	0	0	0
C[C@H](CO)N1C[C@H](C)[C@@H](CN(C)CC2CC2)OCCCC[C@H](C)Oc2ccc(NC(=O)c3ccccc3)cc2C1=O	0	0	0	-	-	-	-
Cc1ccc(-c2ccc3c(c2)O[C@@H](CN(C)Cc2ccncc2)[C@H](C)CN([C@@H](C)CO)S3(=O)=O)cc1	-89	123	0	98	0	65	100
C[C@H](O)C#Cc1ccc2c(c1)O[C@@H](CN(C)Cc1ccncc1)[C@@H](C)CN([C@H](C)CO)S2(=O)=O	0	0	0	-	-	-	-
CNC[C@@H]1Oc2cc(C#Cc3ccncc3)ccc2S(=O)(=O)N([C@@H](C)CO)C[C@H]1C	0	-	-	-	-	-	-
